This passage reports outcome and AC50 results from PubChem BioAssay (EPA / NIEHS).

The source made the active and inactive calls. The calls were made as follows: active = hit-call score of the fitted dose curve at least 0.9, where 1 is the maximum; inactive = score below 0.9.

As usually defined, the AC50 is the concentration giving half of the maximal activity seen.

Assay [1] in a line: ATG_E_Box_CIS: Attagene CIS-FACTORIAL HepG2 Assay for human Enhancer Box (E-box) (AID 2282936). The conditions noted are these: HepG2 E-box cis-reporter transcription, actives raise or lower the signal. An outline of the steps: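 Measured 24 h post-dosing in HepG2 cells transfected with multiple cis-regulated reporter units, signal being reporter mRNA induction detected by fluorescent RT-PCR with capillary electrophoresis; gain or loss fitted against DMSO.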

A short description of assay [2]: ATG_M_61_CIS: Attagene CIS-FACTORIAL HepG2 Assay for M61 Transcription Factor (Internal Marker) (AID 2282937). The settings on record: HepG2 Attagene CIS-FACTORIAL M61 internal marker reporter; actives raise or lower the signal. An outline of the steps: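 HepG2 cells transiently transfected with multiplexed cis-promoter reporter units reporting endogenous transcription factor activity, measured 24 h after dosing. Reporter mRNA quantified by RT-PCR and capillary electrophoresis; bidirectional fit against DMSO baseline.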

The nature of assay [3]: ATG_EGR_CIS: Attagene CIS-FACTORIAL HepG2 Assay for human Early Growth Response 1 (EGR1) (AID 2282938). The settings on record: HepG2 Attagene CIS-FACTORIAL EGR reporter mRNA; actives raise or lower the signal. An outline of the steps: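 HepG2 cells transiently transfected with cis-element-driven multiplexed reporter units, dosed for 24 h. EGR1-element reporter mRNA quantified by RT-PCR, 6-FAM labelling, HpaI digestion and capillary electrophoresis; bidirectional fit versus DMSO.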

Assay [4] can be described thus: ATG_M_19_CIS: Attagene CIS-FACTORIAL HepG2 Assay for M19 Transcription Factor (Internal Marker) (AID 2282939). The settings on record: HepG2 Attagene CIS-FACTORIAL M19 internal marker reporter; actives raise or lower the signal. An outline of the steps:
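Readout: fluorescent reporter-transcript fragments by capillary electrophoresis after RT-PCR. Human HepG2 liver cells carried transfected MRTU constructs reporting endogenous transcription-factor activity; exposure 24 h. Gain or loss of signal fitted relative to DMSO.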

Assay [5] in a line: ATG_ERE_CIS: Attagene CIS-FACTORIAL HepG2 Assay for Estrogen Response Element (ERE) (AID 2282940). The conditions noted are these: HepG2 ERE cis-reporter, Attagene RNA transcript; actives raise or lower the signal. An outline of the steps:
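Readout: reporter mRNA induction by RT-PCR, FAM-labelled primer extension, HpaI digestion and capillary electrophoresis, 24 h after dosing transfected HepG2 cells. Endogenous transcription factors act on cis-element-regulated reporters. Gain or loss fitted against DMSO.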

The nature of assay [6]: ATG_Ets_CIS: Attagene CIS-FACTORIAL HepG2 Assay for human Erythroblast Transformation Specific (ETS) (AID 2282941). The conditions noted are these: HepG2 ETS cis-reporter transcription, actives raise or lower the signal. An outline of the steps: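 RT-PCR/capillary electrophoresis fluorescence read-out of reporter mRNA; HepG2 transient multi-reporter transfection; 24 h compound exposure; gain or loss of signal fitted bidirectionally relative to DMSO.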

Assay [7] deals with Hepatocyte nuclear factor 3-beta (Homo sapiens) (UniProt Q9Y261). As to the kind of experiment: ATG_FoxA2_CIS: Attagene CIS-FACTORIAL HepG2 Assay for human Forkhead box A2 (FOXA2) (AID 2282942). The conditions noted are these: HepG2 cis-reporter transcription factor activity, 24 h; actives raise or lower the signal. An outline of the steps: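 HepG2 transiently transfected with a multiplexed cis-promoter reporter library read endogenous FOXA2 activity. After 24 h compound exposure, reporter mRNA was quantified by RT-PCR, HpaI digestion and capillary electrophoresis. Bidirectional fit against DMSO.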
Hepatocyte nuclear factor 3-beta (Homo sapiens), sequence (Q9Y261 whole entry, looked up): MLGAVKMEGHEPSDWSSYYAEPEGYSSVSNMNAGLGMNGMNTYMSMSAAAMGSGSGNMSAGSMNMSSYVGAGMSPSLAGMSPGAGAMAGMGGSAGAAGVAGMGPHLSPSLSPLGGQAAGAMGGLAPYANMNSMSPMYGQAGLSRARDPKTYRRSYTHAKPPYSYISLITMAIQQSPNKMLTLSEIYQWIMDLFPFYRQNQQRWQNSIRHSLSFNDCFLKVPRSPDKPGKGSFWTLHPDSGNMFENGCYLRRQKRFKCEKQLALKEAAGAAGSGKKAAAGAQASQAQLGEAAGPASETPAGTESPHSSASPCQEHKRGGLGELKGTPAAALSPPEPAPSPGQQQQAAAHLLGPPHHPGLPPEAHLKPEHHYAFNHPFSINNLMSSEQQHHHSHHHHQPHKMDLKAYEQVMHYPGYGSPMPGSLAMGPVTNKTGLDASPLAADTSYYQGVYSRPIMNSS

A short description of assay [8]: ATG_FoxO_CIS: Attagene CIS-FACTORIAL HepG2 Assay for human Forkhead box O (FoxO) (AID 2282943). The settings on record: HepG2 Attagene cis-reporter, FoxO element, mRNA; actives raise or lower the signal. An outline of the steps: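 HepG2 cells transiently transfected with cis-promoter-driven multiple reporter transcription units; 24 h after chemical dosing, reporter mRNA quantified by RT-PCR, fluorescent primer extension, HpaI digestion and capillary electrophoresis. Bidirectional fitting versus DMSO baseline.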

Assay [9] can be described thus: ATG_GATA_CIS: Attagene CIS-FACTORIAL HepG2 Assay for human GATA Binding Protein (AID 2282944). The conditions noted are these: HepG2 GATA cis-element reporter, Attagene multiplex mRNA; actives raise or lower the signal. An outline of the steps: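 Read-out: fluorescent reporter mRNA fragments resolved by capillary electrophoresis after RT-PCR. Human liver HepG2 cells carried transiently transfected cis-regulated reporter constructs; chemicals incubated 24 h; gain or loss of signal fitted relative to DMSO.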

A short description of assay [10]: ATG_GLI_CIS: Attagene CIS-FACTORIAL HepG2 Assay for human Zinc Finger Protein GLI1 (AID 2282945). The settings on record: HepG2, Attagene cis-factorial reporter mRNA, GLI element; actives raise or lower the signal. An outline of the steps:
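HepG2 cells transiently transfected with cis-promoter multiplexed reporter units report endogenous transcription factor activity. After 24 h chemical exposure, reporter mRNA was quantified by RT-PCR, 6-FAM labelling, HpaI digestion and capillary electrophoresis, with bidirectional fitting against DMSO.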

The nature of assay [11]: ATG_ISRE_CIS: Attagene CIS-FACTORIAL HepG2 Assay for human Interferon Regulatory Factor 1 (IRF1) binding to an Interferon-Stimulated Response Element (ISRE) (AID 2282948). The conditions noted are these: HepG2 ISRE cis-reporter (Attagene), mRNA transcription readout; actives raise or lower the signal. An outline of the steps: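 Read-out: fluorescent RT-PCR products resolved by capillary electrophoresis, reporting endogenous transcription factor activity via ISRE-driven reporter mRNA in transfected HepG2 cells dosed for 24 h; gain or loss fitted relative to DMSO.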

Assay [12] is described as follows: ATG_M_32_CIS: Attagene CIS-FACTORIAL HepG2 Assay for M32 Transcription Factor (Internal Marker) (AID 2282949).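 Also: background control marker of the multiplexed CIS panel rather than a real target.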 The settings on record: HepG2 Attagene cis-factorial M32 reporter, mRNA; actives raise or lower the signal. An outline of the steps:
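Using DMSO as baseline, bidirectional curve fits were applied to reporter mRNA signals. These came from transiently transfected HepG2 cells exposed for 24 h, with RNA analysed by RT-PCR, FAM primer extension, HpaI digestion and CE.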

Assay [13] can be described thus: ATG_M_06_CIS: Attagene CIS-FACTORIAL HepG2 Assay for M06 Transcription Factor (Internal Marker) (AID 2282950). The settings on record: HepG2 Attagene CIS-FACTORIAL M06 internal marker reporter; actives raise or lower the signal. An outline of the steps:
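Terse: HepG2, transient MRTU transfection (FuGene 6), 24 h dosing; total RNA, oligo(dT) RT, PCR, FAM label, HpaI cut, capillary electrophoresis; bidirectional fit vs DMSO baseline; background-control endpoint.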

The target of assay [14] is Hypoxia-inducible factor 1-alpha (Homo sapiens) (UniProt Q16665). As to the kind of experiment: ATG_HIF1a_CIS: Attagene CIS-FACTORIAL HepG2 Assay for human Hypoxia Inducible Factor 1 (HIF1A) (AID 2282951). The conditions noted are these: HepG2 Attagene cis-factorial HIF1a reporter transcription; actives raise or lower the signal. An outline of the steps:
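HepG2 cells transiently transfected with multiple cis-regulated reporter transcription units measure endogenous transcription factor activity. After 24 h exposure, reporter mRNA is quantified by RT-PCR with 6-FAM labelling, HpaI digestion and capillary electrophoresis. Bidirectional fitting against DMSO.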

The target in assay [15] is Hepatocyte nuclear factor 6 (Homo sapiens) (UniProt Q9UBC0). As to the kind of experiment: ATG_HNF6_CIS: Attagene CIS-FACTORIAL HepG2 Assay for human Hepatocyte Nuclear Factor 6 (HNF6) (AID 2282952). The settings on record: HepG2 Attagene cis-factorial HNF6 reporter transcription; actives raise or lower the signal. An outline of the steps:
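Twenty-four-hour chemical treatment of reporter-transfected HepG2 cells precedes RNA isolation, DNase-treated reverse transcription and PCR of reporter sequences. Labelled fragments are sized by capillary electrophoresis and fitted bidirectionally versus DMSO.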

A short description of assay [16]: ATG_MRE_CIS: Attagene CIS-FACTORIAL HepG2 Assay for human Metal Responsive Element (MRE) (AID 2282954). The settings on record: HepG2 MRE cis-reporter transcription, Attagene multiplex; actives raise or lower the signal. An outline of the steps:
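Readout: capillary electrophoresis of 6-FAM-labelled, HpaI-digested RT-PCR reporter products. System: HepG2 cells carrying transient multiplexed cis reporters, dosed 24 h. Analysis: bidirectional fit, DMSO baseline.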

A short description of assay [17]: ATG_PBREM_CIS: Attagene CIS-FACTORIAL HepG2 Assay for human Phenobarbital-responsive Enhancer Module (PBREM) (AID 2282955). The conditions noted are these: HepG2 PBREM cis-reporter, Attagene multiplexed transcription; actives raise or lower the signal. An outline of the steps: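 HepG2 cells transiently transfected with multiple cis-regulated reporter units measure endogenous transcription factor activity; 24 h compound exposure. Reporter mRNA quantified by RT-PCR, fluorescent labelling, HpaI digestion and capillary electrophoresis; bidirectional fit versus DMSO.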

For assay [18], the target named is Heat shock factor protein 1 (Homo sapiens) (UniProt Q00613). The assay is described as follows: ATG_HSE_CIS: Attagene CIS-FACTORIAL HepG2 Assay for human Heat Shock Transcription Factor 1 (HSE) (AID 2282953). The settings on record: HepG2 HSE cis-reporter, Attagene RNA transcription; actives raise or lower the signal. An outline of the steps: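 Read-out: fluorescence of reporter-specific RT-PCR fragments separated by capillary electrophoresis. HepG2 carrying transfected cis-element reporter units; 24 h dosing; activity fitted in both directions relative to DMSO baseline.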
Heat shock factor protein 1 (Homo sapiens), sequence (Q00613 whole entry, looked up, the tested form may be a part): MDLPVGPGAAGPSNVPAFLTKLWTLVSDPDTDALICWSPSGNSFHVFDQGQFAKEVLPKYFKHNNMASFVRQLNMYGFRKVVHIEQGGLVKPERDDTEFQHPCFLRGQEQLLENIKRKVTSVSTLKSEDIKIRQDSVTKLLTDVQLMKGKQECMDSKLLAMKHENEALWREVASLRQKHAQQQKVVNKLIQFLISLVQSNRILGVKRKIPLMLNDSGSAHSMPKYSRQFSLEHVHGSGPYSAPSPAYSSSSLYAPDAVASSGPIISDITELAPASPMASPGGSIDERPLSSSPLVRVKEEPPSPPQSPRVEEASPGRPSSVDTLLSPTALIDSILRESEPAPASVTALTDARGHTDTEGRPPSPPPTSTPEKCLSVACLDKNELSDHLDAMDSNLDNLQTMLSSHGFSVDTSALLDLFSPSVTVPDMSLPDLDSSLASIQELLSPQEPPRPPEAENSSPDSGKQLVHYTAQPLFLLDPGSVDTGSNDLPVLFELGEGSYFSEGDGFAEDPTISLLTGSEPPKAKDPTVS

Assay [19] deals with Bile acid receptor (Homo sapiens) (UniProt Q96RI1). As to the kind of experiment: ATG_IR1_CIS: Attagene CIS-FACTORIAL HepG2 Assay for human Nuclear Receptor Subfamily 1 Group H Member 4 (NR1H4), IR1 submotif (AID 2282946). The conditions noted are these: IR1 reporter transcription, actives raise or lower the signal. An outline of the steps: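 Readout: reporter transcript levels by RT-PCR with fluorescent capillary electrophoresis, from HepG2 cells transiently transfected with multiplexed cis-regulated reporters and dosed 24 h. Gain- or loss-of-signal fitted versus DMSO negative control.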
Bile acid receptor (Homo sapiens), sequence (Q96RI1 whole entry, looked up): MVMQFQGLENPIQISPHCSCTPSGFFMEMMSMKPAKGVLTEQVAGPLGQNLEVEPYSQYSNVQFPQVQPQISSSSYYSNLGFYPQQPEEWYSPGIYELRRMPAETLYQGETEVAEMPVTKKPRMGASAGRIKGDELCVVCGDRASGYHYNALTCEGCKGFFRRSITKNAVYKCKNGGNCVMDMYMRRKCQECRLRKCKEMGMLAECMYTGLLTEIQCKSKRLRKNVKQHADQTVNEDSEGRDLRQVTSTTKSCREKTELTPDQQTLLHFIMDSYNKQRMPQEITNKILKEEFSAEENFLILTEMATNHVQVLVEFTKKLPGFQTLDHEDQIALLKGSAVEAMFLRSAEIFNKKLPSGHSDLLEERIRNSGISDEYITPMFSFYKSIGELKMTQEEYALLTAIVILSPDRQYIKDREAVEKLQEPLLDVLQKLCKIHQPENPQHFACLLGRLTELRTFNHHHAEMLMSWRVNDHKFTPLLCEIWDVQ

Assay [20] can be described thus: ATG_GRE_CIS: Attagene CIS-FACTORIAL HepG2 Assay for human Glucocorticoid Response Elements (GRE) (AID 2282947). The settings on record: HepG2 GRE cis-reporter, Attagene multiplex mRNA; actives raise or lower the signal. An outline of the steps: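 HepG2, transient cis-reporter transfection, 24 h. Reporter mRNA: RT-PCR then CE, fluorescence. Fit both directions vs DMSO.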

Hepatocyte nuclear factor 6 (Homo sapiens), sequence (Q9UBC0 whole entry, looked up, the tested form may be a part): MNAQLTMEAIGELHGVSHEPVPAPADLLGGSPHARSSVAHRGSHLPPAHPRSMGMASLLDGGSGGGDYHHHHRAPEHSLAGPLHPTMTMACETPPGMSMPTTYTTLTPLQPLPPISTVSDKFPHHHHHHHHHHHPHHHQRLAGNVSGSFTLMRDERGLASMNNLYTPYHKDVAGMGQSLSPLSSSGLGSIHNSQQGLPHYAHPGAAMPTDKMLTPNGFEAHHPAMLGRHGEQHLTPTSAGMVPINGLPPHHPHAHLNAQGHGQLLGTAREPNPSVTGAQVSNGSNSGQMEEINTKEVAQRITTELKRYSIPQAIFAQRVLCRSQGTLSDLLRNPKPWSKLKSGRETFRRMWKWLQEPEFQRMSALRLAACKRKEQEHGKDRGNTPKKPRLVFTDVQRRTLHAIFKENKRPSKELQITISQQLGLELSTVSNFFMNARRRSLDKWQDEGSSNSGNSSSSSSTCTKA
Hypoxia-inducible factor 1-alpha (Homo sapiens), sequence (Q16665 whole entry, looked up): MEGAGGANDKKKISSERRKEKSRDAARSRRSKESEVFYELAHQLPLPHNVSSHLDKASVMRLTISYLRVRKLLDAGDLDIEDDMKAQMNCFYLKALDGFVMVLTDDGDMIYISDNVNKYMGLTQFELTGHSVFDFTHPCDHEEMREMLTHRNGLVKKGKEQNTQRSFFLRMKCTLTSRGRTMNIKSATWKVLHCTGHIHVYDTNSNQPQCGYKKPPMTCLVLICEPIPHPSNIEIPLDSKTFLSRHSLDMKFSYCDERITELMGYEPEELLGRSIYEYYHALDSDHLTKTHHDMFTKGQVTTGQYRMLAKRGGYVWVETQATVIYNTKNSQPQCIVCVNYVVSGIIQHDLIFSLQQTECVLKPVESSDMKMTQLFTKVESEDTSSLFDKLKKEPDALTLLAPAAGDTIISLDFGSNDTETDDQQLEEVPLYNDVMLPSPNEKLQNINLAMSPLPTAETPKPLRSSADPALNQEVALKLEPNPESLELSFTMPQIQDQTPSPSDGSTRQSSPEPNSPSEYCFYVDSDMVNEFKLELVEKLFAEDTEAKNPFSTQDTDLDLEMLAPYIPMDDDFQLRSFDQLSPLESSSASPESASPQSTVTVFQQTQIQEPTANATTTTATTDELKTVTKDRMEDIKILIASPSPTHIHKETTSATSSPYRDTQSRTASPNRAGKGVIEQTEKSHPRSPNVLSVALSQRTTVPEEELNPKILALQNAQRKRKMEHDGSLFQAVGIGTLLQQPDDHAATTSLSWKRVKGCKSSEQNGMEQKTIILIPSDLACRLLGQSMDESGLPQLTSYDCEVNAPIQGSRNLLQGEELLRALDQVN

`CS(=O)(=O)c1ccc([C@@H](C[C@H]2CCC(=O)C2)C(=O)Nc2cnccn2)cc1Cl`: the outcome in assay [1], in assay [2], in assay [3], in assay [4], in assay [6] and in assay [7] was inactive. The call in assay [8], in assay [9], in assay [10], in assay [11], in assay [12] and in assay [13] was inactive. The result in assay [14], in assay [15], in assay [16] and in assay [17] was inactive. For the same compound, the AC50 in assay [5] was 45.5 µM (active).

As for `CCCCCCCCCCCCCCCCO`, the outcome in assay [1], in assay [2], in assay [3], in [4], in [5] and in assay [6] was inactive. Besides, the call in assay [7], in assay [8], in assay [9], in assay [10], in [11] and in assay [12] was inactive. In addition, the result in assay [13], in [14], in assay [15], in assay [18], in assay [16] and in assay [17] was inactive.

Consider `Cc1c(C)c2c(c(C)c1O)CCC(C)(COc1ccc(CC3SC(=O)NC3=O)cc1)O2` (stereo unspecified), for which the outcome in assay [1], in assay [2], in assay [3], in assay [4], in assay [6] and in assay [7] was inactive. The compound was called inactive in assay [8], in assay [9], in [10], in assay [19], in [11] and in assay [12]. Besides, the call in [13], in assay [14], in assay [15] and in assay [17] was inactive. In addition, the figures for the concentration at half-maximal activity (AC50) in assay [5] and in assay [16] were 0.221 µM (active) and 17.4 µM (active), respectively.

As to `O=C(O)CN(CC(=O)O)CC(=O)O`, the result in [1], in [2], in [3], in assay [4], in assay [5] and in assay [6] was inactive. Also, the call in assay [7], in [8], in assay [9], in assay [10], in assay [19] and in [11] was inactive. Also, the call in assay [12], in [13], in [14], in [15], in assay [18] and in [16] was inactive. Further, in assay [17], the result was inactive.

`O=[Si]=O`: the outcome in assay [1], in assay [2], in assay [3], in assay [4], in assay [5] and in [6] was inactive. Also, the call in assay [7], in [8], in assay [9], in assay [10], in assay [11] and in assay [12] was inactive. Further, the compound was called inactive in assay [13], in [14], in assay [15], in [18] and in assay [16].

Consider `CC(C)c1cccc(C(C)C)c1`, for which the outcome in [1], in [2], in [3], in [4], in [5] and in [6] was inactive. Besides, the result in [7], in assay [8], in assay [9], in assay [19], in assay [20] and in assay [11] was inactive. The call in [12], in assay [13], in assay [14], in assay [15], in assay [18] and in assay [16] was inactive.

Regarding `c1ccc2occc2c1`, the outcome in [1], in assay [2], in [3], in [4], in [5] and in [6] was inactive. Moreover, the outcome in assay [7], in assay [8], in assay [9], in [10], in [19] and in assay [11] was inactive. Besides, the call in assay [12], in [13], in assay [14], in [15], in [18] and in [16] was inactive. In addition, the result in [17] was inactive.
